Data from the supplement of paper PMC6555819.

Columns and labels:
Assay in all cases: PBM binding z-score (relative to random genomic background probes); higher = stronger binding; sequences stand for … in GC…GCGATTGACAGCGTAGAATGAAGG
[1] = test system: FXR:RXRa (NR concentration 270 nM, RXRa partner concentration 90 nM)
In short: (§1)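 Regression normalization was applied to scanned fluorescence from custom Agilent 4×180K protein-binding microarrays. Before scanning, arrays were incubated 1 h with ligand-free nuclear receptor dimers, and binding was detected with antibodies against each partner (one per run). Binding z-scores use the random background probes as reference.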

[2] = test system: LXRa:RXRa (NR concentration 270 nM, RXRa partner concentration 90 nM)
In short: as §1

[3] = test system: LXRa homodimer (NR concentration 270 nM)
In short: as §1

[4] = test system: LXRb:RXRa (NR concentration 270 nM, RXRa partner concentration 90 nM)
In short: as §1

[5] = test system: LXRb homodimer (NR concentration 270 nM)
In short: as §1

[6] = test system: PPARa:RXRa (NR concentration 270 nM, RXRa partner concentration 90 nM)
In short: as §1

[7] = test system: PPARg:RXRa (NR concentration 180 nM, RXRa partner concentration 90 nM)
In short: as §1

[8] = test system: PPARg:RXRa 270nM:90nM, anti-RXR (NR concentration 270 nM, RXRa partner concentration 90 nM)
In short: as §1

[9] = test system: PPARg:RXRa 30nM:10nM, anti-RXR (NR concentration 30 nM, RXRa partner concentration 10 nM)
In short: as §1

[10] = test system: PPARg:RXRa 90nM:30nM, anti-RXR (NR concentration 90 nM, RXRa partner concentration 30 nM)
In short: as §1

[11] = test system: PPARg:RXRa DBDmut IVT, anti-RXR (DBD mutation: RXRa K156A/R161A, NR concentration 270 nM, RXRa partner concentration 90 nM)
In short: as §1

[12] = test system: PPARg:RXRa IVT, anti-PPARg (NR concentration 270 nM, RXRa partner concentration 90 nM)
In short: as §1

[13] = test system: PPARg DBDmut:RXRa IVT, anti-PPARg (DBD mutation: PPARg1 K132A/R137A, NR concentration 270 nM, RXRa partner concentration 90 nM)
In short: as §1

[14] = test system: PPARg DBDmut IVT, anti-PPARg (DBD mutation: PPARg1 K132A/R137A, NR concentration 270 nM)
In short: as §1

[15] = test system: PPARg homodimer (NR concentration 180 nM)
In short: as §1

[16] = test system: PXR:RXRa (NR concentration 270 nM, RXRa partner concentration 90 nM)
In short: as §1

[17] = test system: PXR homodimer (NR concentration 270 nM)
In short: as §1

[18] = test system: RARa:RXR (NR concentration 270 nM, RXRa partner concentration 90 nM)
In short: as §1

[19] = test system: RARa homodimer (NR concentration 270 nM)
In short: as §1

[20] = test system: RARb:RXRa (NR concentration 270 nM, RXRa partner concentration 90 nM)
In short: as §1

Sequence	PBM binding z-score [1]	PBM binding z-score [2]	PBM binding z-score [3]	PBM binding z-score [4]	PBM binding z-score [5]	PBM binding z-score [6]	PBM binding z-score [7]	PBM binding z-score [8]	PBM binding z-score [9]	PBM binding z-score [10]	PBM binding z-score [11]	PBM binding z-score [12]	PBM binding z-score [13]	PBM binding z-score [14]	PBM binding z-score [15]	PBM binding z-score [16]	PBM binding z-score [17]	PBM binding z-score [18]	PBM binding z-score [19]	PBM binding z-score [20]
CCTCGGAGGACAGAAGATCAGAGCTGTCCGCTTT	-0.222	-0.485	-0.602	-0.91	-1.2	-0.456	-0.0907	-0.214	-0.616	-0.38	-0.304	-0.633	-2.13	-1.48	-0.0483	-0.636	-0.786	-0.512	-0.276	0.386
TCATATAGGGAATACAGGTGAAAGTCGGCATCTA	1.31	1.1	0.252	0.958	0.236	1.92	1.16	2.76	4.44	3.22	3.35	2.3	1.03	1.07	1.14	0.862	0.632	1.2	1.4	0.823
CCGTACGGGTCACGAGGTTATAGCACGACGAGCG	6.63	4.94	0.31	4.08	-0.283	5.88	6.72	6.37	2.37	4.99	2.29	3.93	0.613	-0.38	2.82	4.73	-0.215	6.42	1.17	4.48
CCTACTGGGCCAAAAAGGTCATTGAGGCCGATAA	3.73	4.24	2.98	4.11	0.134	4.69	3.3	3.92	1.27	3	3.53	3.88	-0.547	-0.0751	2.79	5.38	10.7	5.6	2.12	3.8
TAGCCTAGGTCATTCAGGGGCCTGTATAGAAAGC	4.5	3.47	0.422	2.66	0.91	3.5	2.01	2.08	0.363	1.19	1.43	2.65	-0.0905	-0.0908	0.863	1.75	-0.488	2.51	-0.792	3.52
ATCGAAAGGTCGAAGGTTAGTATACCCACCCGAA	4.06	3.5	0.517	3.05	0.649	4.71	4.46	5.12	2.51	4.28	0.165	2.11	1.15	0.865	1.68	3.34	0.404	4.69	1.42	3.76
TAGCCTAGGTCATGCGGGCCAGTATCGTGTCGGC	3.99	3.03	0.667	1.41	-0.226	3.06	1.67	2.29	0.00483	1.36	1.85	2.82	-0.0878	-0.59	0.211	1.41	-0.532	2	-0.99	3.49
ACTAGCAGGCCAAGGGTCAGTCAAGATTAGTCCG	1.44	1.16	-0.0253	1.33	-0.691	3.79	6.42	6.45	5.89	6.62	0.997	2.79	-0.401	-0.926	1.54	1.69	-0.439	2.56	-0.0893	2.85
AGAATGAGGTTATATGTAGATCAGGGAAGAAAGT	2.11	1.96	0.495	1.82	0.548	3.26	2.33	2.5	0.823	1.87	3.28	2.52	1.48	1.02	1.32	1.2	0.891	1.75	1.37	1.57
ATCTCTAGGTAAAGATACTTCAGTGAATGCAAAT	0.262	0.149	0.0511	0.403	0.44	0.361	0.884	0.723	0.521	0.608	1.8	1.32	1.1	1.13	0.534	0.635	0.252	0.522	0.591	-0.033
TCTATTAGTTGATTAGGGCAGCCGAAACAGCGGA	0.608	0.627	0.0696	0.52	0.663	1.01	0.0121	1.92	3.66	2.93	1.91	1.17	1.45	0.97	0.935	0.355	0.226	0.394	0.461	0.624
CTACCAAGGTGAACAAGGTCTTTGATTACTATTC	0.811	0.534	-0.122	1.18	-0.113	1.71	0.626	0.721	0.0464	0.438	2.51	2.75	0.785	0.293	0.597	0.752	0.0854	0.973	0.482	1.72
CGAACTGGGTCATTGACAGGACAGTGAATAGTAA	3.16	1.97	0.288	1.86	-0.438	4.39	6.77	5.84	2.72	5.44	7.7	7.88	1.06	1.35	0.71	1.41	0.347	2.18	0.276	2.92
TGTCAAAGTTCAAAAGTAACGTAAGTATCCACAC	6.34	6.07	4.09	4.04	2.53	4.83	7.77	6.63	4.65	6.63	-0.0254	3.6	1.92	2.39	1.89	4.46	3.74	3.65	1.1	4.6
ACTAGCAGGCCTAGTTTGGGTCACTCAAACAAAG	-0.223	-0.267	-0.434	0.356	-0.757	1.13	-0.314	0.138	-0.572	-0.184	-0.402	0.669	-0.351	-1.26	-0.416	0.282	-0.591	1.1	-0.718	0.83
CCTCGGAGGACAACAGGAGGTAAGAGCTGCCAGA	0.127	-0.463	-0.208	-0.701	-0.983	-0.345	0.154	-0.624	-0.764	-0.831	-0.141	-0.621	-1.15	-1.44	0.0253	-0.402	-0.651	-0.0361	0.0272	0.846
CGTCCAACGTCAGAGAGGTCAGTGAATGCCGAGT	1.61	1.76	0.849	1.75	-0.287	2.31	0.391	0.537	-0.521	-0.194	0.129	0.706	-0.788	-0.969	1.24	2.74	0.717	2.53	0.224	2.92
TATACAGGGTCAAAGGCTAGAGTACGAATGTCGA	7.16	6.17	2.74	4.84	2.57	5.93	7.9	7.07	5	6.71	2.33	4.88	1.73	2.03	3.15	4.01	1.01	5.02	1.11	4.53
TCAAGTTGGTCACGGAGGTCACACACGACGGGTA	3.09	3.76	2.38	3.17	0.603	4.18	3.94	3.95	3.52	3.47	2.45	3.99	1.48	0.93	2.72	4.35	1.65	4.61	1.86	3.98
CCTCGGAGCACAGAAGGTCAGAGCTGTCCGCTTT	1.68	2.17	0.231	1.21	-0.905	1.97	-0.336	0.536	-1.06	-0.433	0.355	-0.108	-1.25	-1.67	1.34	1.87	0.017	2.1	-0.245	2.62
CCAACTAGGTCAGAACAGGACAGTGAAGGATGAT	1.3	1.41	0.28	0.911	0.446	2.61	4.46	3.56	1.37	2.8	6.64	6.66	2.08	1.17	1.73	1.13	0.914	2.07	1.58	2.98
GCAGACAGGTAAAACGCAGGTAACTCAGGGTGGC	-0.253	-0.37	-0.412	-0.448	-0.917	-0.183	0.515	-0.433	-0.834	-0.835	-0.691	-0.804	-1.23	-0.839	-0.847	-0.561	-0.484	-0.286	-0.674	-0.486
GGAACGAGGGCAAGTTGATAGCAGAGTTTGATGG	1.07	0.522	-0.269	0.278	-0.586	1.74	1.19	1.03	-0.0238	0.39	3.78	2.54	-0.0364	-0.551	0.361	0.937	0.84	0.145	-0.166	2.63
CGAACTAGGTCAAAGGTCAAAGTCGAGCCAACCA	8.28	7.41	5.37	7.03	2.53	7.47	14.1	11.4	14.7	14	8.51	9.23	5.13	3.23	6.9	7.09	2.03	8.93	3.32	5.51
CGTCCAAGTTCAGCAGGTCAGTGAAAGCGACGTG	2.28	2.06	1.12	1.53	-0.267	2.49	0.395	1.17	-0.436	0.285	0.444	0.339	-0.163	-0.669	1.77	2.59	1.6	2.38	0.583	3.75
CCGACTGGGGCATAAGGTTCCCATAAGCCAGCCC	-0.429	-0.436	-0.915	-0.62	-1.28	0.156	0.836	1.45	-0.116	1.19	1.82	2	-1.14	-1.53	-0.0208	-0.582	-0.205	-0.563	0.262	0.252
ATGTCTAGGTAAAGATAGTTCAGTGAATGCAAAT	0.0456	4.09	0.552	0.617	0.0209	0.376	0.701	0.217	0.312	0.184	1.16	1.51	0.413	1.23	0.188	0.798	0.588	0.428	0.724	0.63
ATCGAAAGGTGGAAGGTGAGTATACCCACCCGAA	0.216	0.0772	-0.308	0.022	-0.0817	1.53	1.53	2.05	0.816	1.58	-0.723	0.561	0.498	0.266	0.464	0.15	-0.16	0.474	-0.403	0.83
TATACAGGGTCAAAGTCCAGAGTACGAATGTCGA	6.87	6.67	3.54	5.33	3.32	5.98	6.93	6.5	3.78	5.77	2.42	4.52	3.19	3.67	3.98	4.6	1.31	5.3	2	4.42
